Most compounds without a hit are left out; they make up all but 18% or so of the library.
CtBP-E1A blk – inhibitors of CtBP/E1A interaction. AlphaScreen GST-E1A/His-CtBP binding, 1536-well; stronger effect = lower value. AID 651724. activity change, % (concentration not given with the values). hit rate 0.49% among 340,000; in the data active means activity change below about -65%; inconclusive means mostly about -30% to -63%
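Steps: dispense buffer (Tris pH 8.0, NaCl 300 mM, TCEP 1 mM, BSA, Tween 20); add 5X protein mix (GST-E1A, His-CtBP, 125 nM each); pin 23 nL compound; 2 h at 37 °C, dark; add 5X beads (50 ug/mL); 1 h; read.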
TDP1 block – blocks human tyrosyl-DNA phosphodiesterase 1; Q9NUW8; recombinant TDP1, AlphaScreen DNA substrate cleavage; Potency, µM (highest dose often 130 µM), most hits filed as inhibitors; hit rate 0.28% among 350,000; AID 485290; further: nearly all actives have a fitted effect of over 40% in size
Target sequence (Q9NUW8 whole entry, looked up): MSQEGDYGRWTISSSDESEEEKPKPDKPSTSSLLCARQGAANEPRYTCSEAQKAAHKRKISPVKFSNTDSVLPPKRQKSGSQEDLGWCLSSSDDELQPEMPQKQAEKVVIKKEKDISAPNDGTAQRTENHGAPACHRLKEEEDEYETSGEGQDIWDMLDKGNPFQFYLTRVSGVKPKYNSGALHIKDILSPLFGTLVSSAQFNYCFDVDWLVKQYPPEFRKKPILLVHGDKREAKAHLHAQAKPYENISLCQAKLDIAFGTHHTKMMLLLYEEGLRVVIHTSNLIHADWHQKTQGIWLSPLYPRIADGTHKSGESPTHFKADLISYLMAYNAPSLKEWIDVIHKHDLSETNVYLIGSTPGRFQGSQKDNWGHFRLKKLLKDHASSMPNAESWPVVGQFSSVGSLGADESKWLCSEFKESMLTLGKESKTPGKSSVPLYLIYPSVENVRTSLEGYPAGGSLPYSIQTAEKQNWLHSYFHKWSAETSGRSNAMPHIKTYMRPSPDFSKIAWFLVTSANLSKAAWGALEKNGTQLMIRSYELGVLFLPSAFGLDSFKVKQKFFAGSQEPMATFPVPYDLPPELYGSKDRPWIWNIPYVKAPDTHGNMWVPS
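Signal: AlphaScreen proximity between streptavidin donor and anti-FITC acceptor beads on intact substrate. Reaction: Tdp1 1 nM, substrate 15 nM final, 5 min RT after 15 min compound preincubation.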
Six1-Eya2 blk – blocks human Six1 binding to Eya2 | AlphaScreen GST-Six1/His-Eya2 binding, biochemical; stronger effect = lower value | activity change, % (concentration not given with the values) | hit rate 0.56% among 360,000 | AID 651725; in the data active means activity change below about -65%; inconclusive means mostly about -30% to -63%
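Six1/Eya2 binding was read as AlphaScreen signal after compounds were pinned into GST-Six1 plus His-tagged Eya2 (5X stock 250/500 nM) in pH 8.0 Tris/NaCl/TCEP buffer, beads added, then incubated 1 h, 37 C, dark.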
TDP1 cell noCPT – qHTS for Inhibitors of human tyrosyl-DNA phosphodiesterase 1 (TDP1): qHTS in cells in absence of CPT; DT40 Tdp1-/- hTDP1 cells, no CPT, ATP luminescence, 48 h; Potency, µM (highest dose often 46.2 µM), hits mostly inhibitors; hit rate 15% among 420,000; AID 686978, 2013; further: nearly all actives have a fitted effect of over 55% in size
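Growth kinetics read by CellTiter-Glo luminescence after ≥48 hr at 37 °C. Cells: DT40 Tdp1-/- stably carrying human TDP1, 400 per well, compound exposure in the absence of CPT (DMSO vehicle).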
TDP1 cell CPT – growth inhibition of DT40 Tdp1-/-;hTDP1 cells with camptothecin (screen for TDP1 inhibitors); chicken DT40 Tdp1-/-;hTDP1 cells + 20 nM CPT, ATP luminescence, 48 h; Potency, µM (titrated, usually from 46.2 µM), most hits filed as inhibitors; hit rate 12% among 420,000; further: nearly all actives have a fitted effect of over 55% in size
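Chicken DT40 Tdp1-/- cells stably complemented with human TDP1 were seeded at 400 cells/well in medium containing 20 nM camptothecin, exposed to pin-transferred compounds, and grown at 37 °C for at least 48 hr. Viability was read as ATP luminescence.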
IL1B secr inh – inhibitors of inflammasome signaling (IL-1 beta secretion); THP-1 LPS/ATP IL-1B secretion, AlphaLISA, 16 h; stronger effect = lower value; activity change, % at 57.5 µM; hit rate 4.7% among 360,000; AID 743279; in the data active means activity change below about -50%; inconclusive means mostly about -30% to -49%
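Secreted IL-1B measured by AlphaLISA bead assay after 16 h compound exposure of THP-1 cells; compounds (final up to 57.5 uM) added 1 h before LPS (250 ng/mL) and ATP (1.25 mM) stimulation; lower signal means less secretion.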
Hits are given with their value; . = inactive; ? = inconclusive; / = no result shown; [ ] = another dose, or the depositor's remark. Unless noted, the call rests on the fitted dose curve; in most records, active means well fitted curve in the direction sought with a large enough effect; inconclusive means small, poorly fitted or top-dose-only effect, or another doubt; inactive means no such curve, though single readings can be large; an effect the other way counts as inactive or inconclusive.

SMILES	CtBP-E1A blk	TDP1 block	Six1-Eya2 blk	TDP1 cell noCPT	TDP1 cell CPT	IL1B secr inh
Cn1c(=O)c2c(nc(Cl)n2CC(=O)N2CCCCC2)n(C)c1=O	.	.	.	.	.	.
COC(=O)Cc1c(C)c2c(O)cc(C)cc2oc1=O	.	.	.	.	.	.
Cc1ccc2[nH]c(=O)c3cc(C(=O)N(C)c4ccccc4C)sc3c2c1	/	.	.	10µM	?	?
CCN1C(=O)[C@H]2[C@@H](c3ccc(-c4cccc(Cl)c4)c(OC)c3)N[C@@](C)(C(=O)OC)[C@H]2C1=O	.	.	.	?	13µM	.
Cc1ccc(NC(=S)/N=C(\N)Nc2nc(C)c3ccccc3n2)cc1C	.	.	?	?	?	.
CCOC(=O)CN1C(=O)C(O)(CC(=O)c2cccc(OC)c2)c2ccccc21 (stereo not given)	.	.	.	16.4µM	?	.
NCCOB(c1ccccc1)c1ccccc1	/	?	/	16.4µM	?	/
Cn1ccnc1SCc1nc2c(cnn2-c2ccccc2)c(=O)[nH]1	.	.	.	.	.	.
N#Cc1c(N)nc2c(c1-c1cccs1)CCCC2	/	.	.	.	.	.
COc1ccccc1/C=C/c1cncc(/C=C/c2ccccc2OC)c1	/	/	/	13µM	?	/
CN1CCN(C2CCN(Cc3ccc(O)c4ncccc34)CC2)CC1	/	.	/	/	/	/
CCNC(=O)C[C@@H]1CC[C@H]2[C@@H](COC[C@H](O)CN2C(=O)C2CC2)O1	.	/	.	.	.	.
O=C(Nc1nc(-c2ccco2)cs1)c1ccccc1	.	.	.	?	13µM	.
COc1ccc(C(=O)NC23CC4CC(CC(C4)C2)C3)cc1	/	/	.	.	.	.
O=C(CNC(=O)c1cccc(F)c1)N/N=C/c1cc(Br)ccc1OC(=O)/C=C/c1ccco1	-88.0	.	-88.4	3.66µM	7.31µM	.
COc1ccc(NS(=O)(=O)c2cc(NC(=O)c3ccccn3)ccc2OC)cc1Br	.	.	.	.	?	-56
O=C(O)CCCC(=O)Nc1cccc([N+](=O)[O-])c1	.	.	.	.	.	.
O=C(Nc1scc(-c2ccccc2)c1C(=O)O)c1ccccc1Cl	?	/	?	.	.	.
Cc1sc2nc(CN(CCc3ccccc3)C(=O)c3ccco3)[nH]c(=O)c2c1C	.	.	.	.	?	.
Cc1ccc(CCc2nnc(SCC(=O)Nc3ccccc3Cl)n2-c2ccccc2)o1	.	.	.	?	?	-63.6
CCNC(=S)N1CCCC(c2nc3ccc(C)cc3[nH]2)C1 (stereo not given)	/	.	.	?	.	.
CCOc1ccc(-n2ccnc(SCC(=O)Nc3ccc(OC)cc3OC)c2=O)cc1	.	.	.	23µM	21µM	.
Cc1ncc(CCl)c2c1OC(C)(C)OC2	.	.	.	23µM	?	.
CC(=O)c1ccc(N(C(=O)CS(=O)CC(=O)Nc2ccc(F)cc2)C(C(=O)NC2CCCCC2)c2cccs2)cc1 (stereo not given)	.	.	.	?	.	.
CCc1nc(N2CCN(S(=O)(=O)c3ccc(Br)cc3)CC2)c2c(C)c(C)sc2n1	.	/	.	23µM	?	.
SMILES	CtBP-E1A blk	TDP1 block	Six1-Eya2 blk	TDP1 cell noCPT	TDP1 cell CPT	IL1B secr inh
COc1cccc2[nH]c(=O)c(-c3ccccc3)cc12	.	/	.	.	.	.
COC(=O)C1=C(C(=O)OC)SC2(S1)C(C(=O)OC)=C(C(=O)OC)SC1=C2c2cc(C)ccc2NC1(C)C	.	.	.	14.6µM	20.6µM	.
O=C(Nc1ccc(N2CCCC2)c(Cl)c1)c1ccc([N+](=O)[O-])cc1	.	.	.	.	.	.
CN(C)c1ccc(C(=O)Nc2nc3c(s2)CCCC3)cc1	.	.	.	?	?	.
CN(C(=O)c1ccc(NC(=O)C2CC=CCC2C(=O)O)cc1)c1ccccc1 (stereo not given)	.	.	.	.	.	.
CCN(CC)c1nn2c(=O)c(C(=O)NCc3cccc(C)c3)cnc2s1	/	.	/	16µM	?	/
O=C(Nc1ccnn1C1CCN(CCCc2ccccc2)CC1)c1ccccc1	.	.	.	.	.	.
CCOc1ccc(N(C)S(=O)(=O)c2ccc(-c3cc(C)no3)s2)cc1	/	.	.	4.11µM	3.66µM	.
O=S(=O)(c1ccc(F)cc1)N1CCN=C1SCc1cccnc1	/	.	.	?	.	.
COc1ccc(NC(=O)COc2cccc3c2CCN(Cc2cccnc2)C3=O)cc1	.	.	.	?	?	.
Clc1ccccc1-c1nnc2sc(-c3ccco3)nn12	.	.	.	.	.	.
O=C(CCc1nc(-c2ccccc2F)no1)Nc1ccc(Oc2ccccc2)cc1	.	.	.	10.3µM	23.1µM	.
CC(C)(C)c1ccc(C(=O)Nc2ccc(C=C(C#N)C#N)cc2)cc1	.	.	.	12µM	16µM	.
CCN(CC)c1ccc(C(=O)OCC(=O)NC2CCCCC2C)cc1 (stereo not given)	.	.	.	15µM	21µM	.
Nc1ccc(C(=O)NCC(=O)O)cc1	.	.	.	.	?	.
CCOc1cc(CO)cc(Br)c1OCC(=O)O	.	/	.	.	.	.
O=C(CSc1nnnn1-c1ccc(F)cc1)c1ccc(O)c(O)c1	.	.	.	?	18.4µM	.
Cc1cccc(CCNC(=O)c2cnc3c(C)cccn3c2=O)c1	/	.	/	?	.	/
N#Cc1cc(C(=O)c2cc(Br)ccc2O)cn(Cc2ccccc2)c1=O	.	.	.	20.6µM	?	?
COc1ccc(C(=O)Nc2cccc(-c3cn4ccsc4n3)c2)c(OC)c1	/	.	/	6.5µM	5.2µM	/
c1ccc(N2CCN(c3ccccc3)C2c2cccnc2)cc1	.	.	.	?	?	.
COc1ccc(/C=C/C(=O)NC(=S)NNC(=O)c2cccnc2)cc1OC	?	.	.	.	.	.
Cc1cccc(NC(=O)CSc2nc3ccc(NC(=O)c4ccco4)cc3s2)c1	/	.	/	2.59µM	10.3µM	/
CC(=O)Nc1cc[n+](C(C)C(=O)c2ccc(Br)cc2)cc1 (stereo not given)	.	.	.	?	.	.
CCCCNC(=S)N/N=C/c1cc(C)ccc1C	.	.	.	6.51µM	5.17µM	.
O=c1c2c(nc3c(-c4cccc(Br)c4)c[nH]n13)CCCC2	.	.	.	.	16µM	.
CC(=O)c1c(C)[nH]c(C(=O)OCC(=O)Nc2ccc(Cl)cc2[N+](=O)[O-])c1C	.	.	.	1.8µM	3.7µM	.
COc1cc(-c2nc(C)cnc2C)cc2c1OCCN(C(=O)Cc1cc(OC)c(OC)c(OC)c1)C2	/	/	/	.	.[9.04 µM]	/
